Source: PubChem BioAssay
PLK1 PBD inh = PLK1 (human) polo-box domain binding inhibition. P53350. Plk1 PBD binding of FITC phosphopeptide, fluorescence polarization. Potency, µM, inactives show max response, negative = inhibition, hits mostly inhibitors. 360,000 compounds, 2.8% hits. AID 720504; also: series mostly up to about 57 µM; nearly all actives have a fitted effect of over 65% in size
Gal4-VP16 FLuc = inhibits Gal4-VP16 luciferase reporter, ROR gamma counter-screen. 310,000 compounds, 3.5% hits. AID 2546. Potency, µM (series often up to 53.6 µM), for inactives: top-dose activity, negative = inhibition, actives largely listed as inhibitors. Drosophila S2 Gal4-VP16 UAS-luciferase, luminescence, 20 h;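 also: Gal4-VP16 expression switched on by copper sulfate through the metallothionein promoter; nearly all actives have a fitted effect of over 50% in size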
RORg inh = ROR gamma (mouse) transcription inhibition | P51450 | Drosophila S2 Gal4-RORgamma UAS-luciferase reporter, 20 h | Potency, µM (series often up to 53.6 µM), without a hit: at the top dose activity change, negative = inhibition, hits mostly inhibitors | 310,000 compounds, 5.4% hits; also: nearly all actives have a fitted effect of over 60% in size
Target sequence (P51450 whole entry, looked up, the tested form may be a part): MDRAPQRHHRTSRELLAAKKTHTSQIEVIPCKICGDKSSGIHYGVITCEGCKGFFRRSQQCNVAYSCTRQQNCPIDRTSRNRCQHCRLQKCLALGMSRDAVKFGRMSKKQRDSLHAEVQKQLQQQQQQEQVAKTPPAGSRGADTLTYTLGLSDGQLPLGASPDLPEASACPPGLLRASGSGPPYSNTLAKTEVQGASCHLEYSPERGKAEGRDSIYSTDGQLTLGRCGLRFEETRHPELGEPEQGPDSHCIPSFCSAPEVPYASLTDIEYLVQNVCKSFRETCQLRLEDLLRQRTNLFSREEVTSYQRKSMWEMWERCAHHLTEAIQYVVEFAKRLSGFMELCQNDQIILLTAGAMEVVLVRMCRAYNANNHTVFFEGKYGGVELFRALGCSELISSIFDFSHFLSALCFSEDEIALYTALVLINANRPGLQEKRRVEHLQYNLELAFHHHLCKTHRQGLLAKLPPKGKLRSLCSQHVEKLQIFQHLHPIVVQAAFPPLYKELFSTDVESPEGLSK
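Stably transfected Drosophila Schneider cells are the test system, with ROR gamma fused to Gal4 and luciferase under UAS control; luminescence is read after 20 hr of 700 uM copper sulfate induction at ambient temperature.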
ALDH1A1 block = blocks purified human ALDH1A1 activity | P00352 | Purified ALDH1A1, NADH fluorescence, propionaldehyde substrate | Potency, µM (highest dose often 75.3 µM), for inactives: top-dose activity, negative = inhibition, hits mostly inhibitors | 220,000 compounds, 7.3% hits | AID 1030; active = well fitted inhibition curve with a large enough effect, not every such curve was filed as active; inconclusive = small, poorly fitted or top-dose-only effect, or another doubt; inactive = no such curve, though single readings can be large or run the other way;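 also: plate controls were no enzyme wells and a reference inhibitor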
Sfp inh = Sfp phosphopantetheinyl transferase inhibition; AID 1490; Potency, µM, without a hit: largest response in the series, negative = inhibition, usual class: inhibitors; 310,000 compounds, 3.5% hits; Biochemical Sfp PPTase activity, qHTS; Q9F4F7;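 also: the enzyme is Sfp with the accession as filed and its product quenches rhodamine fluorescence; 0% = enzyme reaction without inhibitor and -100% = no enzyme wells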
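After 15 min at room temperature with compound, 15 nM Sfp received 5 uM rhodamine-CoA plus 12.5 uM BHQ-2-ybbR (50 mM Hepes pH 7.6, 10 mM MgCl2). Rate came from the fluorescence difference over 30 min, ex 525/em 598 nm.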
* marks the source's active call; other numbers are inactive results; [ ] = another dose, or the depositor's remark. Sampled rows, rich in hits. Any-hit rate of the full collection: about 12%. Unless noted, calls follow the shape of the dose curve; as a rule, active = well fitted curve in the direction sought with a large enough effect; inconclusive = small, poorly fitted or top-dose-only effect, or another doubt; inactive = no such curve, though single readings can be large; an effect the other way counts as inactive or inconclusive. Unless noted, % is scaled to controls: 0 for no effect and ±100 for the full control effect; potency is read from the fitted curve at half-maximal effect.

O=C(O)C1CC2(C1)CC(C(=O)O)C2 (configuration not stated) was read as ALDH1A1 block 8%[13.5 µM].
`O=CN1CCc2c([nH]c3ccccc23)C1c1cccc2cccnc12` (configuration not stated) gave Gal4-VP16 FLuc 5%, RORg inh -1%, ALDH1A1 block -10% and Sfp inh 7%.
For COc1ccccc1OCCCOc1cccc(/C=C2\SC(=O)NC2=O)c1 the results were PLK1 PBD inh 21µM*, Gal4-VP16 FLuc inconclusive, RORg inh inconclusive and Sfp inh inconclusive.
`COc1ccc(S(=O)(=O)Nc2ccc(-c3ccc4nncn4n3)cc2)c(OC)c1` gave PLK1 PBD inh 19µM*.
For COc1ccccc1N1CCN(C2=Nc3cccc4cccc2c34)CC1 the results were PLK1 PBD inh 1%, Gal4-VP16 FLuc inconclusive, RORg inh 16µM*, ALDH1A1 block 7% and Sfp inh -19%.
FC(F)(F)c1ccccc1Cc1c(-c2cccc(Cl)c2)nc2c3ccccc3ccn12 was read as PLK1 PBD inh -2%.
For COc1ccc(C2C(C(=O)NCC3CCCO3)CCC(=O)N2c2ccc3c(c2)OCO3)cc1 (configuration not stated) the results were PLK1 PBD inh -9%, Gal4-VP16 FLuc 0%, RORg inh -1%, ALDH1A1 block 14µM* and Sfp inh 16%.
Screening Cc1ccc(-n2nnnc2CCl)cc1 returned PLK1 PBD inh -5%, Gal4-VP16 FLuc 1%, RORg inh 18%, ALDH1A1 block 22µM* and Sfp inh inconclusive.
For C/C(=N\NC(=S)NC1CCCCC1)c1ccc(C#N)cc1 the results were PLK1 PBD inh -3%, Gal4-VP16 FLuc 2µM*, RORg inh 2.2µM*, ALDH1A1 block 6% and Sfp inh 5%.
Screening Cc1ccc(CC2CC(=O)N(c3ccc(C)cc3)C2=O)cc1 (configuration not stated) returned PLK1 PBD inh -10%, Gal4-VP16 FLuc 0%, RORg inh 34%, ALDH1A1 block -11% and Sfp inh 11%.
Cc1nn(-c2ccccc2)c2sc(C(=O)NC3CCCCC3)cc12 was read as PLK1 PBD inh 3%, Gal4-VP16 FLuc 0%, RORg inh 18%, ALDH1A1 block inconclusive and Sfp inh 0%.
`Clc1ccccc1Cn1c(/C=C/c2ccco2)nc2ccccc21` gave PLK1 PBD inh -9%, Gal4-VP16 FLuc inconclusive, RORg inh 11µM*, ALDH1A1 block inconclusive and Sfp inh 50µM*.
For COc1ccc2c(c1)O[C@@H](c1cccc(C(F)(F)F)c1)[C@H](OC(=O)Nc1cc(OC)c(OC)c(OC)c1)C2=O the results were Gal4-VP16 FLuc -2%, RORg inh -6%, ALDH1A1 block 5% and Sfp inh -1%.
For CC1Cc2nc(SCC(=O)N3CCN(c4ccccc4)CC3)n(CCc3ccccc3)c(=O)c2S1 (configuration not stated) the results were PLK1 PBD inh -4%, Gal4-VP16 FLuc -2%, RORg inh 5%, ALDH1A1 block -8% and Sfp inh 45µM*.
For CCOC(=O)c1sc(NC(=S)NC(=O)CC(C)C)cc1C the results were PLK1 PBD inh 27µM*, Gal4-VP16 FLuc inconclusive, RORg inh 5.6µM*, ALDH1A1 block -6% and Sfp inh inconclusive.
`Cc1ccc([C@H]2C[C@@H](n3cc(C4CC4)nn3)[C@H](O)CN2C(=O)C2CCCCC2)cc1` gave PLK1 PBD inh 2%.
Screening CC[C@@]1(O)C(=O)OCc2c1cc1n(c2=O)Cc2cc3c(CN(C)C)c(O)ccc3nc2-1 returned PLK1 PBD inh 6µM*, Gal4-VP16 FLuc inconclusive, RORg inh inconclusive, ALDH1A1 block 2%[13.5 µM] and Sfp inh 16%.
For CCOc1cccc(-c2c(C(=O)N/N=C/c3ccoc3)nnn2-c2nonc2N)c1 the results were PLK1 PBD inh 30µM*, Gal4-VP16 FLuc inconclusive, RORg inh 10µM* and Sfp inh 13%.
CCOC(=O)c1cc(NC(=O)CNCC(c2ccccc2)N(C)C)cc(C(=O)OCC)c1 (configuration not stated) was read as PLK1 PBD inh 0%, Gal4-VP16 FLuc 3%, RORg inh 6% and Sfp inh -24%.
CC[C@H](C)[C@H](NC(=O)[C@H](Cc1cnc[nH]1)NC(=O)[C@@H](NC(=O)[C@H](CCCNC(=N)N)NC(=O)[C@H](CCCCN)NC(=O)[C@H](CCCNC(=N)N)NC(=O)[C@H](CCCCN)NC(=O)[C@@H](N)CC(N)=O)[C@@H](C)CC)C(=O)NCC(=O)N1CCC[C@H]1C(=O)NCC(=O)N[C@@H](CCCNC(=N)N)C(=O)N[C@@H](C)C(=O)N[C@@H](Cc1ccccc1)C(=O)N[C@@H](Cc1ccc(O)cc1)C(=O)N[C@H](C(=O)N[C@H](C(=O)N[C@@H](CCCCN)C(=O)N[C@@H](CC(N)=O)C(=O)N[C@H](C(=O)N[C@H](C(=O)NCC(=O)N[C@H](C(=O)N[C@H](C(=O)N[C@@H](CS)C(=O)O)[C@@H](C)CC)[C@@H](C)O)[C@@H](C)CC)[C@@H](C)CC)[C@@H](C)O)[C@@H](C)O was read as Gal4-VP16 FLuc -7%, RORg inh 3% and Sfp inh -14%.
Screening S=C(NCc1ccccc1)Nc1cccc(Cl)c1 returned PLK1 PBD inh -3%, Gal4-VP16 FLuc 13µM*, RORg inh 5.6µM*, ALDH1A1 block 5% and Sfp inh 5%.
`C=CCNC(=S)NNC(=O)COc1ccc2cc(Br)ccc2c1` gave PLK1 PBD inh -20%, Gal4-VP16 FLuc inconclusive, RORg inh 3.2µM*, ALDH1A1 block 10% and Sfp inh 11%.
Screening CCCCCCCC/C=C\CCCCCCCC(=O)N(CCO)CCO returned Gal4-VP16 FLuc 3%, RORg inh -1% and ALDH1A1 block inconclusive.
Screening Oc1ccccc1C(=S)N1CCCCCC1 returned PLK1 PBD inh inconclusive, Gal4-VP16 FLuc 6%, RORg inh inconclusive, ALDH1A1 block 25µM* and Sfp inh 20%.
For C=CCOC(=O)C1=C(C)N=c2s/c(=C3\C(=O)N(CC(=O)O)c4ccccc43)c(=O)n2C1c1ccc(OC)cc1 (configuration not stated) the results were PLK1 PBD inh 38µM*, Gal4-VP16 FLuc -10%, RORg inh 5% and Sfp inh 25µM*.
`O=C(Nc1nc2n(n1)C(c1ccc(F)cc1)CC(c1ccccc1)N2)c1ccco1` (configuration not stated) gave PLK1 PBD inh 3%, Gal4-VP16 FLuc 7.1µM*, RORg inh 3.2µM*, ALDH1A1 block 1% and Sfp inh 0%.
`Cc1cc2c([nH]c3ccccc32)c2c1OC(C)(C)C=C2` gave PLK1 PBD inh -8%, Gal4-VP16 FLuc 3%, RORg inh -19% and Sfp inh 27%.
Screening CCCOc1ccc(/C=N/NC(=S)Nc2ccccc2[N+](=O)[O-])c(O)c1 returned PLK1 PBD inh -3%, Gal4-VP16 FLuc -12%, RORg inh 0%, ALDH1A1 block -4% and Sfp inh -19%.
For COc1cccc(CN2CCC2(C)C(=O)Nc2ccc3c(c2)OCO3)c1F (configuration not stated) the results were PLK1 PBD inh -1%.
COc1cc(S(=O)(=O)N2CCCCC2)ccc1NC(=O)c1ccccc1Cl was read as PLK1 PBD inh -13%, Gal4-VP16 FLuc -5%, RORg inh 21%, ALDH1A1 block 2µM* and Sfp inh 14%.
Cc1ccc(-c2cnc(SCC(=O)N3CCCc4ccccc43)n2C)cc1 was read as PLK1 PBD inh 1%, Gal4-VP16 FLuc -13%, RORg inh 11µM*, ALDH1A1 block inconclusive and Sfp inh -8%.
Screening Cc1cc(C)c(NC(=S)N(C)C)cc1C returned PLK1 PBD inh -3%, Gal4-VP16 FLuc -28%, RORg inh 7.9µM* and Sfp inh 9%.
NC(=S)N/N=C/c1coc2cc(Br)ccc2c1=O was read as PLK1 PBD inh -10%, Gal4-VP16 FLuc 6%, RORg inh -5%, ALDH1A1 block 2µM* and Sfp inh 0%.
